Screening results from PubChem.
GDH-TPI counter-1 – GDH-TPI coupled enzyme inhibition counter-screen. AID 588335. GDH-TPI coupled enzyme counterscreen, NADH absorbance. 360,000 tested, 1.2% active. inhibition, % at 4.8 µM; in the data active = inhibition above about 30%
PrPC TRFRET – inhibitors of human cell surface prion protein PrPC; P04156; TR-FRET read-out; inhibition, % at 13.8 µM; 370,000 tested, 0.43% active; in the data active = inhibition above about 24%
TcdB GH inh – blocks C. difficile toxin B glycohydrolase activity. P18177. TcdB glycohydrolase enzymatic assay, plate reader. inhibition, % at 9.99 µM. 350,000 tested, 0.24% active
Mtb FBA inh – inhibits M. tuberculosis FBA enzyme; 360,000 tested, 2.3% active; purified M. tuberculosis FBA, fluorescence read-out; inhibition, % at 1 µM; AID 588726; P9WQA3; in the data active = inhibition above about 27%
Y pestis TopoI – Y. pestis Topo-I inhibition via cleavage products | activity, % at 10 µM | Y. pestis Topo-I cleavage product accumulation, plate reader | 360,000 tested, 0.064% active; in the data active = activity above about 50%, passing the limit was not always enough
Mtb FBA inh conf – confirmation of M. tuberculosis fructose-bisphosphate aldolase inhibitors | shares compounds with Mtb FBA inh | purified M. tuberculosis FBA, fluorescence read-out | inhibition, % at 1 µM | 5,600 tested, 78% active; in the data active = inhibition above about 27%
GDH-TPI counter-2 – GDH-TPI inhibition counter-screen for FBA inhibitors. 5,600 tested, 81% active. GDH-TPI coupled enzyme counterscreen, fluorescence. shares compounds with Mtb FBA inh. inhibition, % at 1 µM
Hits are given with their value; - = inactive; . = no result shown; + = active, no number. An excerpt weighted towards active compounds, which were near 3.2% of everything screened. Rule as the data show it, unless noted: active = inhibition above about 10%; inactive = the rest.

SMILES	GDH-TPI counter-1	PrPC TRFRET	TcdB GH inh	Mtb FBA inh	Y pestis TopoI	Mtb FBA inh conf	GDH-TPI counter-2
C[C@H]1CN([C@@H](C)CO)C(=O)c2cccc(NS(=O)(=O)c3ccc(F)cc3)c2O[C@H]1CN(C)S(=O)(=O)c1ccc(F)cc1	.	.	-	.	.	.	.
NS(=O)(=O)c1cc(C(=O)NC2CCSc3ccccc32)ccc1Cl (configuration not stated)	-	-	-	-	-	.	.
Cc1ccc(Cn2cccc(-c3nc4ccccc4s3)c2=O)cc1	-	-	.	54	-	115	107
CCc1c(C2(O)CCCCC2)[nH]c2cnccc12	-	-	-	78	-	+	170
CNC[C@@H]1Oc2ccc(NC(=O)Cc3cn(C)c4ccccc34)cc2CC(=O)N([C@@H](C)CO)C[C@H]1C	.	.	-	.	.	.	.
O=C(Nc1ccc(F)cc1)Nc1ccccc1F	-	-	-	-	-	.	.
CCOC(=O)CN(c1ccccn1)S(=O)(=O)c1ccc(OC)cc1	-	-	-	46	-	138	100
O=C(COC(=O)c1ccccc1O)Nc1cccc(S(=O)(=O)NC2=NCCCCC2)c1	-	-	-	-	-	.	.
O=C(COc1ccc2c(c1)C(=O)CC1(CCCCC1)O2)NCc1ccccc1	-	-	.	36	-	62	48
CCCn1c2ccccc2c2nnc(SCC(=O)OCC)nc21	-	-	.	52	-	38	64
C[C@H]1CN([C@@H](C)CO)C(=O)c2cccc(NC(=O)C3CCOCC3)c2O[C@H]1CN(C)S(=O)(=O)c1ccc(Cl)cc1	.	.	-	.	.	.	.
COc1ccc(C2Nc3ccccc3C(=O)N2Cc2ccco2)cc1COc1ccc(NC(C)=O)cc1 (configuration not stated)	-	-	.	40.6	-	-	-
CN1CCN(c2ccc(CNC(=O)C3(C)Cc4c(-c5ccc6c(c5)OCO6)ccnc4O3)cc2)CC1 (configuration not stated)	-	-	-	33	-	121	103
CN1C(=O)c2ccccc2N(C)C1c1cccc(O)c1 (configuration not stated)	-	-	-	59	-	-	-
CNC(=S)N(CCCO)Cc1cc2cc3c(cc2[nH]c1=O)OCO3	-	-	-	30	-	85	65
CCCN(CC(=O)Nc1ccccc1C)C(=O)c1ccc(-c2ccc(C(C)=O)cc2)o1	31.3	.	.	73.2	-	-	-
COc1ccccc1CCC(=O)Nc1ccc2c(c1)c(=O)n(C)n2Cc1ccc(F)cc1	-	-	-	105.1	-	94.4	77.3
CN(C)c1ccc(CNC(=O)C2(C)Cc3c(-c4ccc5c(c4)OCO5)ccnc3O2)cc1 (configuration not stated)	-	-	-	-	-	.	.
C[C@H]1CN([C@@H](C)CO)C(=O)Cc2cc(NS(C)(=O)=O)ccc2O[C@@H]1CN(C)S(=O)(=O)c1ccccc1	.	.	-	.	.	.	.
C=CCc1ccc(O)c(-c2cc(CC=C)ccc2O)c1	-	-	-	33.7	-	86.3	63.1
C[C@@H]1CN([C@@H](C)CO)S(=O)(=O)c2ccc(C3=CCCC3)cc2O[C@@H]1CN(C)C(=O)c1cccnc1	.	.	-	.	.	.	.
CN1C(=O)c2cc(NC(=O)c3cscn3)ccc2OC[C@H]2O[C@@H](CC(=O)N3CCOCC3)CC[C@@H]21	.	.	-	.	.	.	.
CCCCn1c(=O)c(-c2ccccc2)c(O)c2ccccc21	-	-	.	31	-	112	92
O=C1c2nc3cc(-c4ccco4)[nH]n3c(=O)c2CN1Cc1ccccc1	-	-	-	97	-	104	67
Cc1ccc(/C=N/NC(=O)c2ccccc2OCc2ccc(F)cc2)o1	-	-	-	93.8	-	54.1	47.0
SMILES	GDH-TPI counter-1	PrPC TRFRET	TcdB GH inh	Mtb FBA inh	Y pestis TopoI	Mtb FBA inh conf	GDH-TPI counter-2
CC(C)n1cnc2c(Nc3cccc(F)c3)nc(NCCO)nc21	-	-	-	32	-	109	91
Cc1ccc(S(=O)(=O)CC(=O)c2ccccc2)cc1	-	-	.	-	-	.	.
COc1ccc2nc(Nc3ccccc3OC)sc2c1	-	-	-	-	-	.	.
CC1=CC2=NC(=O)CC(C)(C(=O)N(CC(=O)NC3CCCC3)c3ccccc3C)N2C=C1 (configuration not stated)	-	-	-	62	-	+	+
COC(=O)c1cc(OC)c(OC)cc1NC(=O)Nc1ccc(OC)cc1	-	-	.	-	-	.	.
C[C@H]1CN([C@@H](C)CO)C(=O)c2cccc(NC(=O)Nc3ccc(C(F)(F)F)cc3)c2O[C@H]1CN(C)S(=O)(=O)c1ccc(Cl)cc1	.	.	-	.	.	.	.
COc1ccc(CN(C)C[C@H]2Oc3ccc(NC(=O)NC4CCCCC4)cc3C(=O)N([C@@H](C)CO)C[C@@H]2C)cc1	.	.	-	.	.	.	.
O=C(Nc1ccc(NC(=O)c2ccccc2O)cc1)Nc1ccc(F)cc1F	-	-	-	34	-	53	51
CC(=O)Nc1cncc(-c2cnn(CC(C)C)c2)n1	-	-	-	61	-	50	51
O=C(c1cnccn1)N1CC[C@@H]2[C@@H](CO)Nc3ccc(C#Cc4cccnc4)cc3[C@@H]21	.	.	-	.	.	.	.
